Some test systems named below: NCI-H23 lung; NCI-H226 lung; NCI-H322M lung; HOP-62 NSCLC; NCI-H460 lung; HOP-92 NSCLC; NCI-H522 lung; A549/ATCC NSCLC; 786-0 renal; COLO 205 colon; DU-145 prostate; K-562 leukemia; MALME-3M melanoma; MDA-MB-231 breast; RXF 393 renal; SF-268 CNS; SF-295 CNS; SF-539 CNS; UACC-257 melanoma; M14 melanoma.
Assay in all cases: NCI-60 one-dose screen, 48 h (100 = growth as untreated, 0 = no growth, -100 = all killed)
Details in all cases: 10 µM unless noted

In PubChem BioAssay (NCI) one finds growth data, which are given here for eight compounds.

The panel holds about 83,000 compounds, 20% with a hit somewhere; the sample as a whole holds those more often.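 Negative percent growth values reflect cell death: -40 means 40% of the cells present at the start died, and -100 means all died.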 A number with no mark means an inactive call. Active and inactive are the calls of the source. The calls were made as follows: active = growth percent below 10; inactive = the rest.

As to `C/C(=N\NC(=O)Nc1ccccc1)c1nnn(-c2ccc([N+](=O)[O-])cc2)c1C`, the growth was 94.7% in the assay with NCI-H23 lung; 100% with NCI-H226 lung; 99.1% with NCI-H322M lung; 111% in the assay with HOP-62 NSCLC; 108% in the assay with NCI-H460 lung; 120% in the assay on HOP-92 NSCLC. The growth with NCI-H522 lung is 99.9%; in the assay with A549/ATCC NSCLC, 107%; in the assay on 786-0 renal, 102%; with COLO 205 colon, 112%; with DU-145 prostate it was 105%; with K-562 leukemia, 113%. Further, the growth in the assay on MALME-3M melanoma was 108%; in the assay on MDA-MB-231 breast it was 106%; with RXF 393 renal, 78.2%; with SF-268 CNS it was 103%; in the assay with SF-295 CNS, 108%; in the assay on SF-539 CNS, 99.9%. The results for the growth with UACC-257 melanoma and with M14 melanoma were 108% and 105%, respectively.
Take `O=C(CCCCCCNC(=O)C(O)(O)C(F)(F)F)Nc1nc2ccccc2s1`: the growth was 3.62% (active) in the assay on NCI-H23 lung; 25.4% in the assay on NCI-H226 lung; 8.24% (active) in the assay with NCI-H322M lung; 0.982% (active) in the assay with HOP-62 NSCLC; 8.87% (active) with NCI-H460 lung; -5.22% (active) in the assay on HOP-92 NSCLC. The growth in the assay with NCI-H522 lung was -35.8% (active); in the assay on A549/ATCC NSCLC it was 4.79% (active); in the assay on 786-0 renal, 20.3%; in the assay on COLO 205 colon it was -68.5% (active); with DU-145 prostate, 6.73% (active); in the assay on K-562 leukemia, 11.2%. The growth with MALME-3M melanoma was 14.4%; in the assay on MDA-MB-231 breast, 23.5%; in the assay with RXF 393 renal it was -47.3% (active); in the assay with SF-268 CNS it was 8.81% (active); with SF-295 CNS it was -36.5% (active); in the assay on SF-539 CNS it was 10.5%. The growth in the assay with UACC-257 melanoma is 8.93% (active); in the assay with M14 melanoma, 14.5%.
For the compound `CC1=C(C)C(=O)C(Nc2ccc3c(c2)OCO3)=C(Br)C1=O`, the growth in the assay with NCI-H23 lung is 90%; with NCI-H226 lung it was 93%; in the assay on NCI-H322M lung, 96.5%; in the assay with HOP-62 NSCLC, 92.9%; in the assay on NCI-H460 lung, 100%; in the assay with HOP-92 NSCLC it was -22.9% (active). Besides, the growth in the assay on NCI-H522 lung was 96.5%; in the assay on A549/ATCC NSCLC it was 102%; with 786-0 renal, 103%; with COLO 205 colon, 122%; in the assay with DU-145 prostate, 109%; in the assay with K-562 leukemia, 3.43% (active). For the same compound, the growth was 112% with MALME-3M melanoma; 69.4% with MDA-MB-231 breast; 105% in the assay on RXF 393 renal; 96.7% in the assay with SF-268 CNS; 96.8% in the assay with SF-295 CNS; 106% with SF-539 CNS. Besides, the growth with UACC-257 melanoma is 94.3%; in the assay on M14 melanoma, 105%.
On to `CCOC(=O)c1cnc2c(-c3ccc(Cl)c(Cl)c3)cnn2c1`, for which the growth in the assay on NCI-H23 lung is 82%; in the assay with NCI-H226 lung, 80.1%; with NCI-H322M lung, 90.8%; in the assay with HOP-62 NSCLC, 69.1%; in the assay on NCI-H460 lung, 99.7%; in the assay on HOP-92 NSCLC, 39.9%. Moreover, the growth was 66.9% with NCI-H522 lung; 96.4% in the assay on A549/ATCC NSCLC; 90.8% with 786-0 renal; 76.8% in the assay on COLO 205 colon; 104% with DU-145 prostate; 21.7% in the assay on K-562 leukemia. Further, the growth was 75.7% in the assay on MALME-3M melanoma; 81.5% with MDA-MB-231 breast; 79.7% in the assay on RXF 393 renal; 92.7% with SF-268 CNS; 82.9% with SF-295 CNS; 85.9% in the assay on SF-539 CNS. In addition, the growth was 81.9% with UACC-257 melanoma and 60% in the assay with M14 melanoma.
For the compound `Cc1ccccc1Nc1nc(SC(C)C)nc(-c2ccccc2)c1C#N`, the growth was 31.7% in the assay with NCI-H23 lung; 81.1% in the assay on NCI-H226 lung; 70% with NCI-H322M lung; 37% in the assay with HOP-62 NSCLC; 45.5% in the assay with NCI-H460 lung; 64.5% with HOP-92 NSCLC. The growth in the assay on NCI-H522 lung is 73%; in the assay with A549/ATCC NSCLC, 102%; in the assay on 786-0 renal, 10.6%; in the assay on COLO 205 colon, 119%; with DU-145 prostate, 76.6%; in the assay with K-562 leukemia, 46.3%. Further, the growth with MALME-3M melanoma is 66.3%; with MDA-MB-231 breast, 67.9%; with RXF 393 renal it was 28.1%; with SF-268 CNS, 57%; in the assay on SF-295 CNS, 23.8%; in the assay on SF-539 CNS it was 28.1%. Moreover, the growth in the assay with UACC-257 melanoma is 107%; with M14 melanoma it was 77.2%.
As for `CCOC(=O)C1=C(C)NC(C)=C(C(=O)OCc2ccccc2)C1c1cccc(C#N)c1` (stereo not given), the growth with NCI-H23 lung is 62.5%; with NCI-H226 lung it was 58.4%; in the assay with NCI-H322M lung, 69%; in the assay with HOP-62 NSCLC, 45.6%; in the assay with NCI-H460 lung, 22.1%; in the assay on HOP-92 NSCLC, 50.5%. Besides, the growth in the assay on NCI-H522 lung was 9.38% (active); in the assay with A549/ATCC NSCLC, 34.1%; with 786-0 renal, 36.2%; with COLO 205 colon, 34.5%; in the assay with DU-145 prostate, 57.2%; in the assay with K-562 leukemia it was 16.9%. Further, the growth was 38% with MALME-3M melanoma; 52.3% with MDA-MB-231 breast; 44.5% with RXF 393 renal; 57.1% with SF-268 CNS; 15.5% with SF-295 CNS; 23.1% in the assay with SF-539 CNS. Moreover, the results for the growth in the assay on UACC-257 melanoma and with M14 melanoma were 55.9% and 14.6%, respectively.
For the compound `Cn1c2nc3ccccc3c-2cc2ccccc21`, the growth with NCI-H23 lung was 44.9%; in the assay with NCI-H226 lung, 53%; in the assay on NCI-H322M lung it was 4.32% (active); with HOP-62 NSCLC it was 51.3%; in the assay on NCI-H460 lung it was 13.4%; in the assay with HOP-92 NSCLC, 57.2%. Also, the growth with NCI-H522 lung was 41.6%; in the assay with A549/ATCC NSCLC, 28.4%; in the assay with 786-0 renal it was 38%; in the assay on COLO 205 colon, 26%; in the assay with DU-145 prostate it was 30.9%; with K-562 leukemia it was 21.1%. Further, the growth with MALME-3M melanoma was 36.6%; in the assay on MDA-MB-231 breast, 36.1%; in the assay on RXF 393 renal it was 43.3%; with SF-268 CNS it was 57.3%; in the assay on SF-295 CNS, 39.6%; in the assay with SF-539 CNS, 39.1%. The growth is 49.2% in the assay with UACC-257 melanoma and 48.3% in the assay on M14 melanoma.
As for `CC(=O)OCCCCN1C=C/C(=C\C(=O)n2ccc3ccccc32)c2ccccc21`, the growth was 96.2% with NCI-H23 lung; 88.5% with NCI-H226 lung; 98.7% with NCI-H322M lung; 108% in the assay with HOP-62 NSCLC; 102% in the assay with NCI-H460 lung; 97.6% in the assay with HOP-92 NSCLC. Further, the growth with NCI-H522 lung is 99.1%; with A549/ATCC NSCLC it was 113%; in the assay with 786-0 renal it was 107%; with COLO 205 colon it was 108%; in the assay on DU-145 prostate, 109%; with K-562 leukemia, 90.6%. Also, the growth is 106% in the assay on MALME-3M melanoma; 86.6% in the assay with MDA-MB-231 breast; 115% with RXF 393 renal; 103% in the assay on SF-268 CNS; 103% in the assay with SF-295 CNS; 100% with SF-539 CNS. Also, the figures for the growth with UACC-257 melanoma and with M14 melanoma were 112% and 101%, respectively.
